TLR9-MyD88 inh – blocks human TLR9 binding to MyD88; Q9NR96+Q99836; CHO BLA complementation TLR9-MyD88, CCF4 FRET ratio; inhibition, % at 4.98 µM; actives 0.21% (n = 340,000); AID 504734;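 active means inhibition above the mean over all tested compounds plus 3 SD, cut at about 21% in these data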;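 further: 0% = DMSO only wells and 100% = clavulanate BLA inhibitor control wells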
NOD2 RIPK2 PPI – blocks binding of human NOD2 to RIPK2. actives 0.38% (n = 360,000). inhibition, % at 4.98 µM. CHO BLA complementation NOD2-RIPK2, CCF4 ratio. AID 624267; in the data active means inhibition above about 21%;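 further: 0% = vehicle only and 100% = reference blocker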
TLR4-MyD88 BLA – blocks binding of human TLR4 to MyD88 | O00206+Q99836 | HeLa CL3-4 TLR4/MyD88 BLA complementation, FRET ratio | inhibition, % at 8.4 µM | actives 0.18% (n = 200,000); in the data active means inhibition above about 25%;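 further: 0% = vehicle and 100% = reference inhibitor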
ABHD5 PLIN5 PPI – blocks binding of human ABHD5 to perilipin-5 | Split G. princeps luciferase complementation, luminescence, 4 h | inhibition, % at 4 µM | actives 0.78% (n = 360,000) | AID 602281;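 active means inhibition above the mean inhibition across every tested compound plus 3 SD, cut at about 22% in these data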;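 further: 0% = DMSO only wells and the 100% control is not disclosed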
Target sequence (Q00G26 whole entry, looked up): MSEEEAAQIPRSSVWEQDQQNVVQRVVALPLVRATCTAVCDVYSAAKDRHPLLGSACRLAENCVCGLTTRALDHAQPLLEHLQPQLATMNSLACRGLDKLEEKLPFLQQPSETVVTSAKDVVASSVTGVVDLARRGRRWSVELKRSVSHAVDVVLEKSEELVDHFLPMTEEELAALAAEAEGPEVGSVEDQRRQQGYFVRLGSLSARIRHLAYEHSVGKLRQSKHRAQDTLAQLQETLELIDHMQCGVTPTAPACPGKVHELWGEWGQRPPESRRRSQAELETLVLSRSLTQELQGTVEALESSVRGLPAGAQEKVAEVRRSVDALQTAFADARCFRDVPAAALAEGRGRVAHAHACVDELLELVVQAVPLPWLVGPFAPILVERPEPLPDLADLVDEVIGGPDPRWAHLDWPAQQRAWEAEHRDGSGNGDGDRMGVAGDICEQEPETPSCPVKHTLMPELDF
Target sequence (Q8WTS1 whole entry, looked up): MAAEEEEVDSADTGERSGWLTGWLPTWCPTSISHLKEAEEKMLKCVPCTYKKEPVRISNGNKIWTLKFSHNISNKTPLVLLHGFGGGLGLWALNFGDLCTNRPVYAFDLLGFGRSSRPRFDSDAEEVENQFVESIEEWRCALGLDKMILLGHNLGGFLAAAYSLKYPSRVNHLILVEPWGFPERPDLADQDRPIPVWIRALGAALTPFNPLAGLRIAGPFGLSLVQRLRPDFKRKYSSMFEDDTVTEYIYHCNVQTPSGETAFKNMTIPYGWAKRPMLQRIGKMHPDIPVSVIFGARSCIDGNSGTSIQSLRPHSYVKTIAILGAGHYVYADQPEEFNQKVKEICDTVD
rCAG RNA binder – r(CAG) repeat RNA binding; TO-PRO-1 dye displacement fluorescence; inhibition, % at 3 µM; actives 1.3% (n = 370,000);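 active means inhibition above the plate cutoff, the mean of all test compounds on that plate plus 3 SD, cut at about 35% in these data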;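 further: 0% = DMSO alone and 100% = 100 µM mitoxantrone as full dye displacement; higher means more dye released from RNA so lower well fluorescence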
PRMT1 inh – PRMT1 (human) inhibition, primary screen; Q99873; recombinant PRMT1, activity-based probe fluorescence polarization; inhibition, % at 2.79 µM; actives 1.3% (n = 370,000); AID 652257;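 active means inhibition above about 21% made by adding two undisclosed values, limit read from the data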
rCAG bind conf – r(CAG) RNA repeat binding, confirmation | shares compounds with rCAG RNA binder | TO-PRO-1 dye displacement fluorescence | inhibition, % at 3 µM | actives 70% (n = 4,300) | AID 652065;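 active means inhibition above a per-plate cutoff, the mean inhibition of sample wells plus 3 SD, cut at about 35% in these data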;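 further: loss of TO-PRO-1 fluorescence as compound displaces dye from 1x1 AA loop RNA; 0% = DMSO only wells and 100% = 100 µM mitoxantrone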
DNA CAG counter – DNA CAG dye complex inhibition counter-screen; shares compounds with rCAG RNA binder; d(CAG) DNA oligo TO-PRO-1 dye displacement, fluorescence; inhibition, % at 3 µM; actives 94% (n = 4,300); AID 652068;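 active means inhibition above its plate's cutoff, the mean test-well inhibition plus 3 SD, cut at about 4.8% in these data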;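 further: 0% = DNA dye mix with DMSO and 100% = 100 µM mitoxantrone; hits displace the dye from DNA and so lower well fluorescence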
dCAG dye DR – counter-screen for rCAG binders: inhibitors of DNA CAG TO-PRO-1 complex; shares compounds with rCAG RNA binder; DNA CAG/GTC duplex TO-PRO-1 dye displacement fluorescence; IC50, µM; actives 20% (n = 250); AID 686960; in the data active means IC50 below about 10 µM
PRMT1 inh conf – PRMT1 (human) inhibition, FP confirmation; inhibition, % at 2.79 µM; shares compounds with PRMT1 inh; recombinant His-PRMT1, activity-based probe fluorescence polarization; actives 42% (n = 3,300);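 active means mean inhibition across replicates above the hit cutoff derived for the earlier primary screen, cut at about 22% in these data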
Starred values were filed as active, the others as inactive; . = no result shown. In the library only some 3.3% were active in any assay of this set; here they are far more common.

SMILES	TLR9-MyD88 inh	NOD2 RIPK2 PPI	TLR4-MyD88 BLA	ABHD5 PLIN5 PPI	rCAG RNA binder	PRMT1 inh	rCAG bind conf	DNA CAG counter	PRMT1 inh conf	others
Oc1cccc(Nc2c3ccccc3nc3ccccc23)c1	-16	-14	.	7	9	7	.	.	.
c1coc(-c2nc(-c3ccco3)c(-c3ccco3)nc2-c2ccco2)c1	8	6	3	64*	68*	78*	45*	21*	15	dCAG dye DR=6.6*
O=C(O)CCN1C(=O)/C(=C/c2ccc(-c3nc4ccccc4s3)o2)SC1=S	8	6	-6	-4	55*	69*	85*	53*	23*
O=C(O)c1ccc(-n2c(O)c(C=C3N=c4ccccc4=N3)sc2=S)cc1	-8	0	.	1	80*	30*	62*	24*	21
COC(=O)C1(Cc2cc(-c3ccc([N+](=O)[O-])cc3)no2)CCN(C(=O)OC(C)(C)C)CC1	-10	-3	.	-1	-1	-1	.	.	.
O=C(O)c1cc(-c2c[nH]c3ccccc23)nc2cc3ccccc3cc12	.	2	.	-2	54*	1	35*	13*	.
COc1ccc(C(=O)COC(=O)c2sccc2C)cc1OC	-10	-5	.	1	0	-1	.	.	.
Cc1ccc(S(=O)(=O)SC/C=C/CSS(=O)(=O)c2ccc(C)cc2)cc1	20	7	.	2	3	87*	.	.	91*
O=C1c2ccccc2C(=O)c2c(O)c(O)cc(O)c21	1	-9	.	11	42*	27*	60*	32*	21
COc1cc(/C=C2/C(=O)NN(c3ccc(C)c(Cl)c3)C2=O)cc([N+](=O)[O-])c1O	-1	1	.	-2	98*	28*	52*	16*	16
CCCCn1c(N)c(N(CCOC)C(=O)c2cccc(-n3cnnn3)c2)c(=O)[nH]c1=O	-4	-6	.	-5	0	-4	.	.	.
CCOC(=O)C1(C)CCN1C(=O)CSc1ccccc1 (stereo not given)	.	-10	.	-2	3	-1	.	.	.
CC(=O)C(=Nc1cccc(Cl)c1)NNc1ccccc1C	5	8	.	-13	-1	83*	.	.	3
CCCC[C@H]1C2CC(OC(=O)NCc3ccc(Cl)cc3)C(C2)[C@H]2CCCCN21 (stereo not given in full)	.	.	.	.	-2	1	.	.	.
COC(=O)[C@@]12C[C@@H](CC(=O)NCc3cccc(C(F)(F)F)c3)C(=O)N(CCc3ccc(OC)c(OC)c3)C1=CCC(C)(C)C2	.	3	.	12	0	2	.	.	.
Cc1ccc([C@H]2C(C(=O)O)=CC[C@@H](c3cccc(C)c3)N2S(=O)(=O)c2ccc(C)cc2)cc1	-1	4	.	-7	10	1	.	.	.
COc1cc(/C=C2/SC(=NCc3ccccc3)N(Cc3ccccc3)C2=O)ccc1O	1	3	-7	2	38*	-1	42*	23*	.
COC(=O)C1=C(C)N(C)C(=NCc2cc(OC)c(OC)c(OC)c2)NC1c1cccc(C(F)(F)F)c1 (stereo not given)	.	.	.	.	4	-8	.	.	.
COc1ccc(-n2c(SCC(=O)Nc3ccccc3)nnc2-c2ccc(NS(=O)(=O)c3ccc(C)cc3)cc2)cc1	-12	8	5	-2	1	-1	.	.	.
O=C(Cc1ccc(NC(=O)C2CCCN(C(=O)C3CC3)C2)cc1)Nc1cccc(C(=O)N2CCCCC2)c1 (stereo not given)	-6	-2	.	4	3	6	.	.	.
Cc1ccc(O)c(C(C)c2c[nH]c3ccccc23)c1 (stereo not given)	.	.	.	.	4	4	.	.	.
COC[C@@H](O)[C@H]1OCc2cccc(OC)c2[C@@H]1/C=C/c1ccccc1	.	.	.	.	3	-2	.	.	.

Assay outcomes as filed in PubChem BioAssay.
